Results: ChEMBL document CHEMBL4296182, “CO-ADD screening of NIH NCI Diversity Set V”
For part of these data: Results with a measured potency or affinity are listed apart.

Tests used:
[1] = tested on: Staphylococcus aureus; assay: Antibacterial activity against Staphylococcus aureus MRSA ATCC 43300 (CO-ADD:GP_020); MIC in CAMBH media using NBS plates, by Resazurin F(560/590); type: functional; conditions: Concentration 20 uM, ASSAY_TEST Inhibition of Bacterial Growth, detection method Resazurin, Fluorescence (ex560/em590), MEDIA CAMHB, plate type 384well, CORNING #3640, time 18 hr
[2] = tested on: Acinetobacter baumannii; assay: Antibacterial activity against Acinetobacter baumannii ATCC 19606 (CO-ADD:GN_034); MIC in CAMBH media using NBS plates, by Resazurin F(560/590); type: functional; conditions: Concentration 20 uM, ASSAY_TEST Inhibition of Bacterial Growth, detection method Resazurin, Fluorescence (ex560/em590), MEDIA CAMHB, plate type 384well, CORNING #3640, time 18 hr
[3] = tested on: Escherichia coli; assay: Antibacterial activity against Escherichia coli ATCC 25922 (CO-ADD:GN_001); MIC in CAMBH media using NBS plates, by Resazurin F(560/590); type: functional; conditions: Concentration 20 uM, ASSAY_TEST Inhibition of Bacterial Growth, detection method Resazurin, Fluorescence (ex560/em590), MEDIA CAMHB, plate type 384well, CORNING #3640, time 18 hr
[4] = tested on: Klebsiella pneumoniae; conditions: Concentration 20 uM; ASSAY_TEST Inhibition of Bacterial Growth; detection method Absorption (OD600); MEDIA CAMHB; plate type 384well; NBS; CORNING #3640; time 18 hr
[5] = tested on: Candida albicans; conditions: 20 µM
[6] = tested on: Cryptococcus neoformans; conditions: Concentration 20 uM; ASSAY_TEST Inhibition of Fungal Growth; detection method Resazurin; Absorption (OD600-OD570); plate type 384well; NBS; CORNING #3640

SMILES | Inhibition [1] [%] | Inhibition [2] [%] | Inhibition [3] [%] | Inhibition [4] [%] | Inhibition [5] [%] | Inhibition [6] [%]
Cc1cc2nc(-c3ccccn3)c(-c3ccccn3)nc2cc1C | -0.99 | 3.74 | 8.69 | 9.38 | 1.37 | -10.29
NC(=O)NC1NC(=O)NC1=O (stereo not given) [ALLANTOIN] | 12.16 | -7.41 | 9.38 | 18.45 | 2.26 | -7.8
Nc1cnc(Nc2ccc(Br)cc2)nc1N.O=S(=O)(O)O | 3.44 | 7.82 | -16.03 | 6.45 | 3.46 | 6.23
COc1ccc(Nc2cc(C)nc(N)n2)cc1 | -7.83 | -5.29 | -4.32 | 2.7 | 1.31 | -3.23
CCc1cccc2[nH]c3cc([N+](=O)[O-])ccc3c12 | 6.44 | 1.17 | 2.96 | -4.47 | 9.1 | 12.93
Nc1ccc(C(=O)C(=O)c2ccc(N)cc2)cc1 | -28.54 | -4.51 | -16.8 | 1.88 | 2.62 | 25.61
c1ccc2[nH]c(-c3ccncc3)nc2c1 | 11.19 | -5.55 | 7.11 | 18.73 | -0.07 | -8.67
CC(C)(C)NC1=NCCNC(c2ccccc2)=C1.CS(=O)(=O)O | -3.88 | 8.25 | 7 | 11.55 | 1.18 | -14.32
OCc1nnn(-c2ccccc2)c1CO | 11.04 | -9.88 | 7.14 | 22.49 | -4.02 | -6.38
CC(=C/c1ccccc1)/C=C1/NC(=S)NC1=O | 2.65 | 4.35 | -0.7 | 10.87 | 2.17 | -5.48
COc1cc2c(c3c1c(=O)c1cccc(F)c1n3C)C=CC(C)(C)O2 | 18.94 | 5.21 | 5.53 | 10.26 | 1.02 | -11.93
COc1ccc(C2=NC(=O)NC2c2ccc(OC)cc2)cc1 (stereo not given) | 6.62 | 10.45 | -0.66 | 17.66 | 6.15 | -4.19
COC(=O)c1ccccc1NCCO | -8.89 | 2.46 | 10.44 | 7.33 | -0.42 | -9.6
O=C(O)/C(Cc1c[nH]nn1)=N\O | -3.12 | -10.75 | 6.44 | 7.49 | 2.24 | -5.01
Nc1cc([N+](=O)[O-])ccc1N1C(=O)CCCC1=O | 5.36 | 15.02 | -8.9 | 10.57 | 7.24 | -9.22
CSc1cccc(NC(=O)N2CCN(C)CC2)c1 | 0.63 | -10.8 | 6.03 | 6.8 | 3.78 | -18.46
NS(=O)(=O)c1ccc(/N=N/c2c(O)c(C(=O)O)cc3ccccc23)cc1 | -3.85 | 10.2 | -7.6 | 18.16 | -3.08 | -0.96
Nc1cc(-c2ccccc2)ccc1O | 13.15 | -7.9 | 6.67 | 17.45 | 4.12 | -0.33
c1ccc(-c2nc(-c3ccccn3)nc(-c3ccccn3)n2)nc1 | 2.88 | 10.22 | -0.02 | 10.56 | 2.65 | -6.65
CCOC(CNCc1cc(C)c2[nH]c3ccccc3c2c1C)OCC | 11.65 | -1.22 | 3.76 | 8.4 | 1.3 | -11.65
Clc1nnc2c3ccccc3ccn12 | -3.22 | 2.03 | 3.3 | 8.71 | 1.01 | -9.43
COc1cccc(OCC(O)CN2CCN(c3ccc(Cl)cc3)CC2)c1 (stereo not given) | 13.17 | 4.14 | 2.15 | 0.79 | 0.05 | -12.54
Cc1ccccc1NC(=O)C(=O)Nc1ccccc1C | 22.64 | -12.42 | 18.63 | -3.39 | 6.51 | 7.92
O=C1c2ccccc2C(=O)N1c1nc[nH]n1 | 4.45 | -18.59 | 12.38 | 0.02 | -0.21 | -4.67
Cc1cc(=O)n2c3c(c4c(cc13)c(CN(C)C)cc(=O)n4C)OC2.Cl | -3.31 | 19.85 | 6.04 | 7.61 | -0.27 | -11

SMILES | Inhibition [1] [%] | Inhibition [2] [%] | Inhibition [3] [%] | Inhibition [4] [%] | Inhibition [5] [%] | Inhibition [6] [%]
NC(=O)N/N=C1\CC2CC1C1C=CCC21 (stereo not given) | 5.27 | -14.41 | 8.37 | 17.34 | -2.08 | -9.13
CSc1nc(C)cc(S)n1 | 0.72 | -7.16 | 3.46 | 5.27 | 18.9 | -4.48
Cc1c(Cl)ccc2c(C(=O)O)cc(-c3ccccc3)nc12 | -8.14 | 11.6 | 2.11 | 26.83 | 2.48 | 13.39
Cc1nc(S)nc(O)c1CCC1OCCO1 | 13.84 | -2.91 | 10.14 | -2.98 | -0.82 | -7.17
Cc1nc(SCC(=O)O)n[nH]1 [TIAZOTIC ACID] | 14.48 | -8.95 | 7.99 | 14.92 | 2.04 | -0.18
O=C1NC(=O)N2CCSC2(Cc2ccccc2)N1 (stereo not given) | 11.67 | 11.67 | -4.61 | 17.33 | 4.4 | -2.7
Oc1ccccc1Nc1ccccn1 | 8.12 | -5.24 | 13.47 | 16.23 | 1.04 | -3.55
Cc1csc(/N=N/c2ccc(N(C)C)cc2)[n+]1[O-] | 7.37 | -4.68 | 8.16 | 7.6 | 0.83 | -12.25
CSc1nc(O)c(Nc2cccc(Cl)c2)c(O)n1 | 7.02 | 14.23 | -1.67 | 7.49 | 0 | 16.48
O=C(O)Cc1sc(O)nc1O | 3.49 | -13.46 | 1.48 | 28.66 | 28.5 | -2.77
CC(=O)C1C=CC(C)(C(=O)O)C2C=C(C)C(=O)C(C)(O)C12 (stereo not given) | 4.72 | 16.27 | 8.25 | 21.21 | 1.75 | -4.78
CCOC(=O)c1c(O)cc(C)nc1O | 3.86 | -15.92 | 14.23 | 12.49 | 3.14 | 13.8
CC(OC(=O)Nc1cccc(Cl)c1)C(=O)O (stereo not given) | 8.5 | 9.43 | 16.3 | 7.75 | -1.51 | -11.24
O=C(O)/C(=C/c1ccccc1)c1ccccc1 | 7.86 | -10.93 | 11.66 | 8.35 | 8.14 | -16.02
CC(C)Oc1ccc(C(=O)O)cc1 | 3.26 | -8.45 | 5.58 | 15.4 | 24.9 | -0.99
CC(=O)O[C@H]1CC[C@@]2(C)[C@@H](CC[C@@H]3[C@@H]2CC(=O)[C@@]2(C)[C@H]3C[C@@H]3CC(C)=CC(=O)[C@@H]32)C1 | 25.43 | -5.19 | 14.73 | 18.64 | 2.5 | -9.27
O=C1C2C3C=CC(O3)C2C(=O)N1Nc1ccccc1 (stereo not given) | -4 | 10.94 | -0.67 | 8.39 | 1.05 | -2.5
Cn1cnc([N+](=O)[O-])c1Sc1nnc(-c2cccnc2)n1C | 12.02 | 15.57 | -1.31 | 17.06 | 6.51 | -6.62
O=C1OCC/C1=C\OCCCO/C=C1\CCOC1=O | -12.85 | -4.57 | -5.06 | 8.79 | -0.38 | -11.43
CCCn1cnc2c(Sc3c([N+](=O)[O-])ncn3C)nc(N)nc21 | -2.1 | -3.75 | 6.82 | 9.05 | 1.1 | -2.37
CN(C)c1nc(Cl)nc2c1nc(Cl)n2C1CCCCO1 (stereo not given) | 8.01 | -7.69 | 0.28 | 5.28 | 1.95 | -3.53
O=C1CCC(NC(=O)c2ccccc2)C(=O)N1 (stereo not given) | 13.55 | 6.82 | 7.42 | 5.68 | 1.37 | -6.13
COc1cc(C(=O)OC(C)CN2CCOCC2)cc(OC)c1OC (stereo not given) | 13.82 | 10.27 | 6.24 | 16.73 | -2.91 | -0.56
Nn1c(Cc2ccccc2)nnc1Cc1ccccc1 | 7.31 | 16.12 | -0.96 | 11.84 | 2.51 | -5.12
CC(O)c1nc2c(c(=O)n(C)c(=O)n2C)n1C (stereo not given) | -5.57 | -6.98 | 6.75 | 7.56 | -1.01 | -6.24
